Activity calls are given as the source filed them. Unless noted, the rule behind the calls is not given here.
How the values were obtained:
[1] = HepG2 liver cancer cell viability effects, profiling panel, resazurin fluorescence, 24 h, PK04 Diversity Set (AID 1172); conditions: higher = more signal
[2] = basal S. cerevisiae growth modulation, no modifier, primary screen, OD600, strain BY4716, 24 h, basal condition (AID 1173); conditions: OD600, 24 h, higher = more signal, called active from +8 up or from −8 down
[3] = MM1S myeloma cell viability, profiling panel, resazurin fluorescence, basal, 24 h, PK04 Diversity Set (AID 1174); conditions: higher = more signal, called active from +8 up or from −8 down;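 note: MM1S multiple myeloma cell line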
[4] = target: Dihydroorotate dehydrogenase (quinone), mitochondrial (Plasmodium falciparum (isolate 3D7)) (UniProt Q08210); experiment: PfDHODH enzyme inhibitors, primary screen, biochemical, C-terminal His tag, absorbance 600 nm (AID 1175); conditions: DCIP absorbance 600 nm, higher = more signal, called active from +8 up or from −8 down;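 note: recombinant parasite enzyme with a five histidine tag at its C terminus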
[5] = P. aeruginosa biofilm formation inhibitors, primary screen, strain PAO1, LB-PBS medium, absorbance 600 nm (AID 1176); conditions: P. aeruginosa PAO1 growth/biofilm, A600, 12 h; higher = more signal
[6] = S. cerevisiae RM11-1a growth modifiers, primary screen, strain RM11-1a, OD600, basal, 24 h (AID 1177); conditions: OD600, 24 h, higher = more signal, called active from +8 up or from −8 down;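 note: cultures grown under basal conditions with no added stressor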
[7] = E. coli acrAB mutant growth effects, primary screen, E. coli filamentation inducers, strain DRC39, OD650, 24 h (AID 1178); conditions: higher = more signal, called active from +8 up or from −8 down;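 note: growth measured as culture turbidity by optical density at 650 nm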
[8] = E. coli acrAB mutant growth effects, primary screen, E. coli filamentation inducers, strain DRC39, OD650, 48 h (AID 1179);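 note: screen aims at cell division blockers that make cells filament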; conditions: E. coli DRC39 delta-acrAB growth, higher = more signal, called active from +8 up or from −8 down
[9] = RPMI8226 myeloma cell viability, profiling panel, resazurin fluorescence, basal, 24 h, PK04 Diversity Set (AID 1180); conditions: higher = more signal;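 note: RPMI8826 multiple myeloma cell line at 5000 cells per well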
[10] = target: E3 ubiquitin-protein ligase XIAP (Homo sapiens) (UniProt P98170); experiment: XIAP binders, primary screen, biophysical, small-molecule microarray, fluorescence 635 nm (AID 1181); conditions: small-molecule microarray binding, higher = more signal;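 note: score merges 667 nm emission and signal to noise over triplicate slides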
[11] = system: XIP peptide (Xip251-270) binding; experiment: small-molecule binders of XIP peptide, primary screen, biochemical, small-molecule microarray, fluorescence 635/667 nm, 0.1 µg/mL protein (AID 1182); conditions: fluorescent protein binding, 635 nm, higher = more signal, called active from +8 up or from −8 down
[12] = system: XIP peptide (Xip251-270); experiment: small-molecule binders of XIP peptide, primary screen, biochemical, small-molecule microarray, fluorescence 635/667 nm, 0.5 µg/mL protein (AID 1183); conditions: small-molecule microarray binding, fluorescence 635 nm; higher = more signal
[13] = Plasmodium falciparum growth inhibition, primary screen, strain 3D7, DAPI fluorescence, 100 nL (AID 1184);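 note: parasites grown inside human red blood cells in medium with human serum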; conditions: P. falciparum 3D7 growth, 3 d, higher = more signal
[14] = target: Homeobox protein Hox-A13 (Mus musculus) (UniProt Q62424); experiment: inhibitors of HoxA13-DNA binding, primary screen, biochemical, fluorescence polarization, labeled oligonucleotide (AID 1185); conditions: 15 min, higher = more signal, called active from +8 up or from −8 down
[15] = inhibitors of hydroxyurea-induced Chk1 phosphorylation, primary screen, imaging, HeLa, phospho-Chk1 antibody, percent positive cells (AID 1186); conditions: hydroxyurea-induced phospho-Chk1 immunofluorescence imaging, higher = more signal
[16] = inhibitors of hydroxyurea-induced Chk1 phosphorylation, primary screen, imaging, HeLa, phospho-Chk1 nuclear intensity (AID 1187); conditions: hydroxyurea-induced phospho-Chk1 immunofluorescence imaging, higher = more signal

E3 ubiquitin-protein ligase XIAP (Homo sapiens), sequence (P98170 whole entry, looked up): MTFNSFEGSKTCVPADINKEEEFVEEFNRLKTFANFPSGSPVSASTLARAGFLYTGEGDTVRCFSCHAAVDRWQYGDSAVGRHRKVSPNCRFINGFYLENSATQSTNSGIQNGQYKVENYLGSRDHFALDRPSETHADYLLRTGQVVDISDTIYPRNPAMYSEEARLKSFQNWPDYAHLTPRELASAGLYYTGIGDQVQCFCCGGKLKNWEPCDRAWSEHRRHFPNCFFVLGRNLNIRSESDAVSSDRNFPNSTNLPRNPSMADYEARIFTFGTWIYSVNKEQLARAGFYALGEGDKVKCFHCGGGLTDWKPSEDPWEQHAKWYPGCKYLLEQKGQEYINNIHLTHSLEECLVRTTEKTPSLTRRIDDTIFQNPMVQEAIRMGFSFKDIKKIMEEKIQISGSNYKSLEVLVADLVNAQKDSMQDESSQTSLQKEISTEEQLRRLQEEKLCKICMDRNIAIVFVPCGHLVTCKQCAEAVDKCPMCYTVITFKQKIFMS
Homeobox protein Hox-A13 (Mus musculus), sequence (Q62424 whole entry, looked up): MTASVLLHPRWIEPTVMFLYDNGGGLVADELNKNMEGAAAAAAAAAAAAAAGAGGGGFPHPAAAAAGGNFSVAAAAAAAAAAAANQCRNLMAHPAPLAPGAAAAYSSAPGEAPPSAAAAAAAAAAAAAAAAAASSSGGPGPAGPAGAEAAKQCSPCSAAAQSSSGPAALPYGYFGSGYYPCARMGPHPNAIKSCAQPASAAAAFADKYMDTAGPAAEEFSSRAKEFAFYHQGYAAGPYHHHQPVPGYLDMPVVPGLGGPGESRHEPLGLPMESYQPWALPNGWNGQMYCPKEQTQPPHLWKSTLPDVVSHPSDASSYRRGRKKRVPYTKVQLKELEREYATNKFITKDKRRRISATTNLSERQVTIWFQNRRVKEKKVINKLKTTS
Dihydroorotate dehydrogenase (quinone), mitochondrial (Plasmodium falciparum (isolate 3D7)), sequence (Q08210 whole entry, looked up): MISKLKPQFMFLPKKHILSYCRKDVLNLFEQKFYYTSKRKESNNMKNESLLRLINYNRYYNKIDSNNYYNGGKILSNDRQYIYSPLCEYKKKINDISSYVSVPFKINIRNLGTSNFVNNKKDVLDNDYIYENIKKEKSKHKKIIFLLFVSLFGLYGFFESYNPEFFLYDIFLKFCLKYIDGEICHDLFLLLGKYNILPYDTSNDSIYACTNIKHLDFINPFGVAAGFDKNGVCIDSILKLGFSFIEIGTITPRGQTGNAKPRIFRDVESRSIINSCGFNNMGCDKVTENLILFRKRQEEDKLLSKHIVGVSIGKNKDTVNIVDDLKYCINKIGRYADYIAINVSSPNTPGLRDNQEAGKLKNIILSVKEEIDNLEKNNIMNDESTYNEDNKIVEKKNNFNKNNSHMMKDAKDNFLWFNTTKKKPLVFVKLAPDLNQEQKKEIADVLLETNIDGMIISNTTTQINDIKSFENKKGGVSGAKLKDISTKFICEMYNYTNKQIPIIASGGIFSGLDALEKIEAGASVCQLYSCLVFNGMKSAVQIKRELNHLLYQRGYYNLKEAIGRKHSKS

C=CC[C@]1(C(=O)OC)N=C(c2ccc(OCCCO)cc2)O[C@H]1c1ccccc1N=[N+]=[N-]
z-score [1]: -0.344
z-score [2]: -0.352 (inactive)
z-score [3]: -0.455 (inactive)
composite z-score [4]: 0.823 (inactive)
z-score [5]: 0.935 (inactive)
z-score [6]: 1.6 (inactive)
z-score [7]: 0.0005 (inactive)
z-score [8]: -1.12 (inactive)
z-score [9]: -0.406
composite z-score [10]: 0.509
composite z-score [11]: 1.61 (inactive)
composite z-score [12]: 0.867
z-score [13]: -2.21
z-score [14]: -3.31 (inactive)
z-score [15]: -0.179 (inactive)
z-score [16]: 0.059 (inactive)

COCCOC(=O)N1C(=O)[C@@]2(c3cc(C#CCCO)ccc31)[C@H](c1ccccc1OCCO)N1[C@H](c3ccccc3)[C@H](c3ccccc3)OC(=O)[C@H]1[C@@H]2C(=O)N1CCc2cc(OC)c(OC)cc2C1
z-score [1]: -0.321
z-score [2]: 1.39 (inactive)
z-score [3]: 0.248 (inactive)
composite z-score [4]: 0.725 (inactive)
z-score [5]: 1.26 (inactive)
z-score [6]: 2 (inactive)
z-score [7]: 0.0965 (inactive)
z-score [8]: 0.963 (inactive)
z-score [9]: 1.19
composite z-score [10]: 0.132
composite z-score [11]: 0.291 (inactive)
composite z-score [12]: 0.816
z-score [13]: -1.75
z-score [14]: 0.0237 (inactive)
z-score [15]: -0.156 (inactive)
z-score [16]: 0.0652 (inactive)

O=C1O[C@H](c2ccccc2)[C@H](c2ccccc2)N2[C@H]1[C@@H](C(=O)NC[C@H](O)c1ccccc1)[C@]1(C(=O)Nc3ccc(C#CCCO)cc31)[C@H]2c1ccccc1OCCO
z-score [1]: 1.19
z-score [2]: 0.904 (inactive)
z-score [3]: -1.12 (inactive)
composite z-score [4]: -0.532 (inactive)
z-score [5]: 0.517 (inactive)
z-score [6]: 1.48 (inactive)
z-score [7]: 0.439 (inactive)
z-score [8]: -0.467 (inactive)
z-score [9]: -0.591
composite z-score [10]: -0.209
composite z-score [11]: 0.419 (inactive)
composite z-score [12]: 0.693
z-score [13]: -1.4
z-score [14]: -4 (inactive)
z-score [15]: 0.125 (inactive)
z-score [16]: 0.46 (inactive)

COc1cc2c(cc1O)C(C1CC1)N(Cc1ccc([N+](=O)[O-])o1)CC2 (centres undefined)
z-score [1]: -0.145
z-score [2]: -1.49 (inactive)
z-score [3]: -0.0144 (inactive)
composite z-score [4]: -4.24 (inactive)
z-score [5]: 0.0898 (inactive)
z-score [6]: -0.346 (inactive)
z-score [7]: -0.698 (inactive)
z-score [8]: -0.821 (inactive)
z-score [9]: 0.211
composite z-score [10]: 0.234
composite z-score [11]: 0.402 (inactive)
composite z-score [12]: 0.315
z-score [13]: -0.993
z-score [14]: -6.04 (inactive)
z-score [15]: -0.0479 (inactive)
z-score [16]: 0.125 (inactive)

CC1CC/C=C\[C@H]2OC34C=CCN(c5ccc(Cl)cc5)C(=O)[C@H]3N(CCCO)C(=O)[C@]4(C)C2C(=O)O1 (some centres undefined)
z-score [1]: -1.08
z-score [2]: 1.44 (inactive)
z-score [3]: -0.198 (inactive)
composite z-score [4]: 1.44 (inactive)
z-score [5]: -0.897 (inactive)
z-score [6]: 0.941 (inactive)
z-score [7]: -0.699 (inactive)
z-score [8]: -0.801 (inactive)
z-score [9]: -0.208
composite z-score [10]: -0.151
composite z-score [11]: 0.412 (inactive)
composite z-score [12]: 0.861
z-score [13]: 0.4
z-score [14]: -4.75 (inactive)
z-score [15]: -0.226 (inactive)
z-score [16]: 0.117 (inactive)

C=C(CC1([C@@H](NP(=O)(c2ccccc2)c2ccccc2)[C@H]2C[C@@H]2CCN(C(=O)OCC)S(=O)(=O)c2ccc(C)cc2)CC1)c1ccccc1
z-score [1]: 0.716
z-score [2]: 1.97 (inactive)
z-score [3]: -1.59 (inactive)
composite z-score [4]: 0.0407 (inactive)
z-score [5]: 0.687 (inactive)
z-score [6]: 1.52 (inactive)
z-score [7]: 0.104 (inactive)
z-score [8]: -0.194 (inactive)
z-score [9]: -1.05
composite z-score [10]: 0.303
composite z-score [11]: 0.43 (inactive)
composite z-score [12]: 0.666
z-score [13]: -1.75
z-score [14]: -2.18 (inactive)
z-score [15]: -0.215 (inactive)
z-score [16]: -0.0171 (inactive)

CCCC=C(CCC)[C@@H](NC(=O)c1ccccc1)c1ccc(C(=O)OC)cc1
z-score [1]: 0.295
z-score [2]: -0.366 (inactive)
z-score [3]: 0.286 (inactive)
composite z-score [4]: -5.83 (inactive)
z-score [5]: 2.23 (inactive)
z-score [6]: -0.363 (inactive)
z-score [7]: -0.634 (inactive)
z-score [8]: -0.078 (inactive)
z-score [9]: -0.0265
composite z-score [10]: 0.209
composite z-score [11]: -0.0026 (inactive)
composite z-score [12]: 0.222
z-score [13]: -0.891
z-score [14]: -0.72 (inactive)
z-score [15]: 0.473 (inactive)
z-score [16]: 0.204 (inactive)

CC(C)C[C@H]1NC(=O)[C@@H](C)NC(=O)[C@@]23C(=O)N[C@@H](Cc4ccccc4)C2[C@H](C)[C@@]2(C)O[C@H]2C3/C=C/C/C=C\CNC1=O (some centres undefined)
z-score [1]: -0.328
z-score [2]: -0.808 (inactive)
z-score [3]: 0.0814 (inactive)
composite z-score [4]: -1 (inactive)
z-score [5]: 0.531 (inactive)
z-score [6]: -1.27 (inactive)
z-score [7]: -0.46 (inactive)
z-score [8]: 0.184 (inactive)
z-score [9]: 0.184
composite z-score [10]: -0.102
composite z-score [11]: 1.06 (inactive)
composite z-score [12]: 0.679
z-score [13]: 0.234
z-score [14]: -6.94 (inactive)
z-score [15]: 0.255 (inactive)
z-score [16]: 0.0218 (inactive)

[N-]=[N+]=NCc1ccccc1[C@@H]1OC(c2ccc(OCCCO)cc2)=N[C@]1(Cc1ccccc1)C(=O)NCc1ccccc1
z-score [1]: 0.771
z-score [2]: 0.467 (inactive)
z-score [3]: -0.0664 (inactive)
composite z-score [4]: 0.101 (inactive)
z-score [5]: -0.223 (inactive)
z-score [6]: 1.7 (inactive)
z-score [7]: -0.0548 (inactive)
z-score [8]: 0.065 (inactive)
z-score [9]: -0.484
composite z-score [10]: 0.1
composite z-score [11]: 0.362 (inactive)
composite z-score [12]: 0.573
z-score [13]: -2.24
z-score [14]: 2.8 (inactive)
z-score [15]: -0.306 (inactive)
z-score [16]: -0.144 (inactive)

Source: PubChem BioAssay
